Among the data in PubChem BioAssay are composite z-score, z-score and composite Z-score values, retold here.

SMILES strings stand for the structures. Activity calls are given as the source filed them.

Experiment [1] has as its system Human papillomavirus type 1a protein E7 (residues 44-93). The experiment is described as follows: HPV1a E7 fragment binders on microarrays, primary screen, biochemical, small-molecule microarray, residues 44-93, 635 nm fluorescence (AID 1108).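 Further: E7 fragment applied at 1 µg/mL in TBST for 1 h at 4 C; score combines spot fluorescence with its signal to noise ratio.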 Conditions: small-molecule microarray binding, fluorescence 635 nm; higher = more signal.
Experiment [2] in a line: modulators of HCV replicon luciferase signal, primary screen, HCV replication inhibitor project, Huh7 cells, luciferase reporter (AID 1109).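 Further: huh7 hepatoma cells harbouring a luciferase neomycin HCV replicon reporter; luciferase luminescence as measure of HCV replicon replication; test concentration not given here.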 Conditions: 48 h, higher = more signal. Background: A replicon is a self-replicating genome or part of one, used to study replication in cells.
For experiment [3], the target named is Left-right determination factor 2 (Homo sapiens) (UniProt O00292). The experiment is described as follows: LEFTY2 binders on small-molecule microarrays, primary screen, biochemical, small-molecule microarray, 635 nm fluorescence scan (AID 1110). To be noted: LEFTY2 binding, higher = more signal.
Experiment [4] addresses Calmodulin-1 (Homo sapiens) (UniProt P0DP23). The experiment is described as follows: CALM1 binders on microarrays, EGTA buffer, profiling panel, biochemical, small-molecule microarray, Cy5-labelled CALM1 (AID 1111).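 Further: labelled calmodulin applied in Tris saline Tween buffer holding calcium plus EGTA and DTT.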 To be noted: Cy5-CALM1 binding fluorescence, higher = more signal.
For experiment [5] the target is unchanged. In words: calcium-bound CALM1 binders on microarrays, profiling panel, artefact control for SMM control-protein annotation, biochemical, small-molecule microarray, Cy5-labelled CALM1, plus calcium (AID 1112).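 Further: score merges spot fluorescence with signal to noise from triplicate slides.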 To be noted: Cy5-CALM1 binding fluorescence, higher = more signal.
Experiment [6] is described as follows: small-molecule microarray binders of probe aWnt5a, primary screen, biochemical, biotinylated probe, 635/667 nm fluorescence (AID 1113).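 Further: score merges 667 nm fluorescence intensity with signal-to-noise per printed feature.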 Conditions: higher = more signal.
Experiment [7] in a line: small-molecule microarray binders of probe aShh, primary screen, biochemical, biotinylated probe, 635/667 nm fluorescence (AID 1114).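 Further: probe is biotin-labelled aShh protein from a stem cell growth factor screen; measures binding of labelled protein to compounds printed on the slide; score merges feature fluorescence at 667 nm with signal-to-noise.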 To be noted: higher = more signal.
Experiment [8] can be described thus: small-molecule microarray binders of probe aNog, primary screen, biochemical, biotinylated probe, 635/667 nm fluorescence (AID 1115).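 Further: probe is biotinylated aNog protein used at 0.15 µg/mL for 1 h at 4 C; z-score combines 667 nm fluorescence of each spot with its signal to noise.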 Conditions: higher = more signal.
In experiment [9] the target is Torsin-1A-interacting protein 1 (Homo sapiens) (UniProt Q5JTV8). The experiment is described as follows: LAP1 binders from COS7 cell lysate, primary screen, small-molecule microarray, 635/667 nm fluorescence (AID 1116). Conditions: COS7-hLAP1 lysate binding, 635 nm fluorescence, higher = more signal.
The target in experiment [10] is Alpha-bungarotoxin (Bungarus multicinctus) (UniProt P60615). In words: alpha-bungarotoxin binders on microarray, profiling panel, artefact control for SMM control protein annotation, biochemical, small-molecule microarray, Alexa647 label, 635/667 nm fluorescence (AID 1117). To be noted: alpha-BTX-A647 binding fluorescence, higher = more signal.
A further experiment addresses Albumin (Bos taurus) (UniProt P02769). In words: bovine serum albumin binders on microarray, profiling panel, artefact control for SMM control protein annotation, biochemical, small-molecule microarray, Alexa647 label, 635/667 nm fluorescence (AID 1118).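 Further: score merges 667 nm emission intensity and signal-to-noise per printed compound spot.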 To be noted: BSA-A647 binding, fluorescence 635 nm, higher = more signal.
Experiment [11] is described as follows: small-molecule microarray binders of probe aXIP, primary screen, biochemical, NeuroSMM set, 635/667 nm fluorescence (AID 1119).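 Further: probe is the protein aXip251-270 applied at 1 µg/mL to compound-printed slides; binding of probe to printed compounds measured as 667 nm fluorescence plus signal to noise.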 To be noted: higher = more signal, called active from +8 up or from −8 down.
A short description of experiment [12]: small-molecule binders of probe aNOTCH3, primary screen, biochemical, small-molecule microarray, 635/667 nm fluorescence (AID 1120).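 Further: probe is a biotin-tagged antibody raised against NOTCH3 rather than NOTCH3 protein; score merges spot fluorescence near 667 nm with spot signal to noise.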 Conditions: higher = more signal.
Experiment [13] is described as follows: small-molecule binders of probe aNOTCH2, primary screen, biochemical, small-molecule microarray, 635/667 nm fluorescence (AID 1121).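 Further: score merges feature fluorescence read at 667 nm with its signal to noise.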 Conditions: higher = more signal.
Experiment [14] deals with Carbonic anhydrase 2 (Homo sapiens) (UniProt P00918). In words: CAII small-molecule binders, profiling panel, biochemical, small-molecule microarray, Alexa647-labelled CAII (AID 1122). To be noted: CAII-A647 binding fluorescence, higher = more signal.
Experiment [15] is described as follows: COS7 lysate on small-molecule microarray, probe aHis, 635 nm (AID 1123).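 Further: z-score combines 667nm fluorescence intensity with signal-to-noise per printed compound spot.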 To be noted: COS7 cell lysate, fluorescence, higher = more signal.
A short description of experiment [16]: compound binding in COS7 lysate, probe aLAP1, primary screen, cell lysate, small-molecule microarray (AID 1124).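 Further: lysate comes from COS7 cells expressing LAP1 and is applied at 0.3 µg/mL; score merges spot fluorescence near 667 nm with signal-to-noise over triplicate slides.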 Conditions: probe aLAP1, fluorescence, higher = more signal.
Another experiment concerns Sam68 (KHDRBS1). In words: Sam68 small-molecule binders, primary screen, biochemical, small-molecule microarray, 635 nm fluorescence (AID 1125).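 Further: score merges 667 nm channel intensity with signal to noise over triplicate slides.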 To be noted: small-molecule microarray binding, higher = more signal.
In experiment [17] the test system is Chordin-like protein 2 (CHRDL2). The experiment is described as follows: CHRDL2 small-molecule binders, primary screen, biochemical, small-molecule microarray, 635 nm fluorescence (AID 1126).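 Further: printed compound slides probed with Chrdl2 protein at 4 µg/mL for 1 h at 4 C; score merges 667 nm emission intensity with signal to noise over three replicate slides.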 To be noted: small-molecule microarray binding, fluorescence 635 nm; higher = more signal.
In experiment [18] the target is Concanavalin-A (Canavalia ensiformis) (UniProt P02866). In words: ConA small-molecule binders, primary screen, artefact control for SMM control protein annotation, biochemical, small-molecule microarray, Alexa647 label, 635 nm (AID 1127).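 Further: z combines 667 nm emission intensity with signal-to-noise across three replicate slides.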 Conditions: ConA-A647 binding fluorescence, higher = more signal.
Concanavalin-A (Canavalia ensiformis), sequence (P02866 whole entry, looked up): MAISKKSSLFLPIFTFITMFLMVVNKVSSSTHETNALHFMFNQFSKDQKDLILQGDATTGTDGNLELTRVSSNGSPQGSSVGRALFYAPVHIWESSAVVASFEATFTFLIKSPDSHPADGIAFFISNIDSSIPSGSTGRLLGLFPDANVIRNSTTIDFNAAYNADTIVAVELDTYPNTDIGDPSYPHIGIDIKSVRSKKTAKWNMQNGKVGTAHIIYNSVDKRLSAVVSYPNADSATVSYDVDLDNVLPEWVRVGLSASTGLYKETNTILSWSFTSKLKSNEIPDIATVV

Albumin (Bos taurus), sequence (P02769 whole entry, looked up): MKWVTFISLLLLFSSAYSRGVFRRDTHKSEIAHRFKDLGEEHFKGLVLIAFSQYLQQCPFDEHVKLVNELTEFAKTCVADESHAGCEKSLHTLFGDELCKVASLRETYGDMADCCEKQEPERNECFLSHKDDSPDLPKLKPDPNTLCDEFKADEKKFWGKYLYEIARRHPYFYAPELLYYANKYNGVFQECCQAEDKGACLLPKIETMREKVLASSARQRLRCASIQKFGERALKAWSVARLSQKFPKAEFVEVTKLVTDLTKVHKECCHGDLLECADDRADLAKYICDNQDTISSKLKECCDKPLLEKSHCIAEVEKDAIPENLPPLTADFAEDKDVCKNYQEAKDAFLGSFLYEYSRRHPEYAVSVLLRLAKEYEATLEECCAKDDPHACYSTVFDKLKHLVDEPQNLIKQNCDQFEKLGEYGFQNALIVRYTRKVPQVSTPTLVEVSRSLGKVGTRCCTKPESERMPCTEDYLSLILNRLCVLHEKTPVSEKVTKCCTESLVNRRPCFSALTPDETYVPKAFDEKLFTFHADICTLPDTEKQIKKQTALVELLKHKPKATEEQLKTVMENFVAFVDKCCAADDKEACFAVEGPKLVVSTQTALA
Torsin-1A-interacting protein 1 (Homo sapiens), sequence (Q5JTV8 whole entry, looked up): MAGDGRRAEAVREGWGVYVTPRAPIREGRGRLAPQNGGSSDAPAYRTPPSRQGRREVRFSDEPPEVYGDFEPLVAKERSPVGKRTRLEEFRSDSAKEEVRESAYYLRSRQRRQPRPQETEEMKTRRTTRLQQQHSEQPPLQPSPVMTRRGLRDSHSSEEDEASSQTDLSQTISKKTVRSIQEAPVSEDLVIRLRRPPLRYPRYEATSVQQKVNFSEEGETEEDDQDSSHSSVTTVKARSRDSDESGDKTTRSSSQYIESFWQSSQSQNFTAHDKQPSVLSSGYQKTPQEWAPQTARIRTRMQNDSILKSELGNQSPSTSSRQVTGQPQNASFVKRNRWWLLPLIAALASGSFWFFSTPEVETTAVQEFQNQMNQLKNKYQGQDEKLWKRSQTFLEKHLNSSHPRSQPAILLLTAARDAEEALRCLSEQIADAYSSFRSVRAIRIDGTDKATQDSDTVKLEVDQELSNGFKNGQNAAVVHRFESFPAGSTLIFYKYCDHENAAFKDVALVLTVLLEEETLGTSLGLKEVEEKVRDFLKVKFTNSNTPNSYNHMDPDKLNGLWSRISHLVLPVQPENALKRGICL
Alpha-bungarotoxin (Bungarus multicinctus), sequence (P60615 whole entry, looked up): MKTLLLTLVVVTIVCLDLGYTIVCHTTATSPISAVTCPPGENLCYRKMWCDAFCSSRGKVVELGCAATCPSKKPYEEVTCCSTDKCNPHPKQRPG
Left-right determination factor 2 (Homo sapiens), sequence (O00292 whole entry, looked up): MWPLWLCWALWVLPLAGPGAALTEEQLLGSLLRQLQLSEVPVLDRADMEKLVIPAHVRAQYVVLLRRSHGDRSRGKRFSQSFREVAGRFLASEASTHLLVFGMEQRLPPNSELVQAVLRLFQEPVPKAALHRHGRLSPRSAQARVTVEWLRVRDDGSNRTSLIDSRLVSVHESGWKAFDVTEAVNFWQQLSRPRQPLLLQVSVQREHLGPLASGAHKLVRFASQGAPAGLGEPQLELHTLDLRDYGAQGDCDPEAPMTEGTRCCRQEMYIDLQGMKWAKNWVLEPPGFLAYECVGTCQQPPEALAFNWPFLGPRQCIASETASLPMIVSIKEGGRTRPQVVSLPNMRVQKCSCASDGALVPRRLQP

Regarding `CCCCCCC#C[Si](O[C@H](c1ccccc1)c1cn(Cc2cccc(Cl)c2)nn1)(C(C)C)C(C)C`, the composite z-score was 0.564 in experiment [1]; 0.198 in [3]; -0.0008 in experiment [4]; -0.159 in experiment [5]; -0.124 in experiment [6]; -0.0035 in [7]. The composite z-score is -0.118 in experiment [8]; 0.343 in [9]; -0.0766 in [10]; 0.31 with Albumin (Bos taurus); -0.0647 in experiment [12]; -0.104 in experiment [13]. Besides, the composite z-score in [14] was 0.205; in experiment [15], 0.186; in [16], -0.124; in the experiment on Sam68 (KHDRBS1) it was 0.581; in experiment [17], 0.141; in experiment [18], 0.57. This compound came in with a z-score in [2] of -0.775. Further, in experiment [11], the composite Z-score is 0.242 (inactive).

With `C=CCOC(=O)[C@@H]1[C@H]2C(=O)O[C@H](c3ccccc3)[C@H](c3ccccc3)N2[C@H](c2ccc(OCCOC(=O)[C@@H]3C[C@@H]4C(=O)N[C@@H](CCCCNC(C)=O)C(=O)N4[C@@H]3c3ccc(O)cc3)cc2)[C@@]12C(=O)Nc1ccc(I)cc12`, the composite z-score in [1] was 1.41; in [3] it was 0.722; in experiment [4], 0.743; in [5], -0.342; in [6] it was -0.0684; in experiment [7], 0.0098. In addition, the composite z-score in experiment [8] was -0.192; in [9], 0.6; in [10], 0.831; with Albumin (Bos taurus), -0.427; in experiment [12], 0.844; in [13] it was -0.0458. The composite z-score in experiment [14] worked out at 0.5; in experiment [15], 1.86; in experiment [16], 0.705; in the experiment on Sam68 (KHDRBS1), 1.29; in experiment [17] it was 0.986; in experiment [18], 1.15. The compound also yielded a z-score in experiment [2] of -0.66. The composite Z-score in experiment [11] is 1.48 (inactive).

For `COC(=O)[C@@]1(Cc2ccc(F)cc2)[C@H]2c3cc(C(=O)N(C)C)n(CCSCCO)c3C[C@H]2CN1C(=O)c1ccccc1`, the composite z-score in experiment [1] is 0.0689; in experiment [3], -0.293; in experiment [4], 2.32; in experiment [5] it was 0.559; in [6] it was -0.0977; in [7], 0.123. For the same compound, the composite z-score in experiment [8] is 1.6; in [9] it was 0.51; in [10], 0.224; in the experiment with Albumin (Bos taurus), 1.04; in experiment [12], 0.0179; in experiment [13], -0.0568. Moreover, the composite z-score in experiment [14] is 0.726; in [15] it was 2.15; in [16], 0.96; with Sam68 (KHDRBS1), 0.584; in experiment [17] it was 0.191; in experiment [18] it was -0.103. In addition, the z-score in experiment [2] is -0.663. The composite Z-score in experiment [11] is 0.116 (inactive).

`O=[N+]([O-])c1ccc(C[n+]2ccc(-c3ccc(CO)cc3)cc2)o1`: the composite z-score is 0.418 in [1]; 0.187 in [3]; -0.165 in [4]; 0.451 in [5]; -0.001 in [6]; 0.172 in [7]. Further, the composite z-score in experiment [8] is 0.327; in experiment [9], 1.12; in experiment [10], 1.49; with Albumin (Bos taurus), 0.904; in [12] it was -0.0043; in [13] it was -0.0485. The composite z-score is 0.885 in experiment [14]; 1.13 in [15]; 1.2 in experiment [16]; 0.649 with Sam68 (KHDRBS1); 0.768 in experiment [17]; 0.648 in experiment [18]. The same compound came in with a z-score in experiment [2] of 0.007. Besides, the composite Z-score in experiment [11] was 0.289 (inactive).

Regarding `OCc1ccc(-c2cc[n+](Cc3cccc(OC(F)(F)F)c3)cc2)cc1`, the composite z-score is 1.19 in experiment [1]; 1.36 in experiment [3]; -0.245 in [4]; -0.196 in experiment [5]; -0.0006 in [6]; -0.0146 in [7]. In addition, the composite z-score in experiment [8] is 0.425; in experiment [9], 1.08; in experiment [10], 1.9; with Albumin (Bos taurus), 0.503; in experiment [12], 0.11; in experiment [13] it was -0.0254. In addition, the composite z-score in [14] amounted to 0.894; in experiment [15] it was 0.813; in experiment [16] it was 1.08; with Sam68 (KHDRBS1), 0.981; in experiment [17], 1.49; in [18] it was 1.08. Moreover, the z-score in experiment [2] stood at 0.717. Also, in [11], the composite Z-score was 0.372 (inactive).

With `[N-]=[N+]=Nc1ccccc1[C@H]1OC(c2ccc(OCCCO)cc2)=N[C@@]1(Cc1ccccc1)C(=O)NCc1ccccc1`, the composite z-score is 1.4 in [1]; 0.364 in [3]; 0.503 in experiment [4]; -0.171 in experiment [5]; -0.0492 in experiment [6]; 0.0723 in experiment [7]. Also, the composite z-score in [8] is -0.261; in [9], 0.832; in experiment [10], 0.421; with Albumin (Bos taurus) it was 0.713; in experiment [12] it was 0.256; in experiment [13] it was -0.0714. Also, the composite z-score in [14] turned out to be 0.497; in experiment [15], 1.46; in [16] it was 0.112; with Sam68 (KHDRBS1) it was 1.31; in [17], 0.125; in experiment [18], 1.02. In experiment [2], this compound came in with a z-score of -3.14. Also, the composite Z-score in [11] is 1.76 (inactive).
